A short description of assay [1]: antimalarial activity against Dd2 strain (AID 2302;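 active means growth inhibition above 50% at the single 2 µM test dose, taken to imply half-maximal potency below 2 µM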;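 further: 0% = DMSO untreated growth and 100% = chloroquine plus artemisinin killed control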). Conditions: P. falciparum Dd2 in RBCs, LDH growth readout, 72 h; at 2 µM; active compounds read high.
Assay [2] in a line: human hepatoma cell viability loss – ATP luminescence, cytotoxicity control for P. falciparum antimalarial project, primary screen (AID 2303;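 active means inhibition above 50%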;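 further: 0% = DMSO wells and 100% = digitonin-killed cells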). As to conditions: HepG2 viability, 24-48 h, at 10 µM, active compounds read high.
Assay [3] concerns the target L-lactate dehydrogenase (Plasmodium falciparum (isolate CDC / Honduras)) (UniProt Q27743). Briefly: PfLDH activity inhibition – cell lysate, 3D7 strain, counter-screen for P. falciparum growth inhibition project (AID 2304).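 Further: 0% = vehicle and 100% = reference inhibitor.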 Conditions: P. falciparum 3D7 crude extract, LDH APAD/NBT absorbance; at 2 µM; active compounds read high.
Assay [4] can be described thus: inhibition of 3D7 malaria parasite growth – strain 3D7 (AID 2306).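 Further: 0% = DMSO wells and 100% = chloroquine plus artemisinin control wells.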 As to conditions: P. falciparum 3D7 erythrocytic growth, LDH absorbance, 72 h; at 2 µM; active compounds read high.
Assay [5] deals with Plasmodium falciparum protein kinase 6 (PK6, PF3D7_1337100) (UniProt Q8IDW1). The assay can be described thus: PfPK6 kinase inhibitors, biochemical, TCAMS library (AID 1159586). As to conditions: recombinant PfPK6, Kinase-Glo ATP depletion luminescence. Background: Kinase-Glo reads ATP consumption through a luciferase reaction.
Assay [6] deals with Protein kinase 7 (PK7), Plasmodium falciparum 3D7 (PF3D7_0213400) (UniProt Q7YTF7). Briefly: inhibition of Plasmodium PK7 catalytic activity – biochemical, TCAMS antimalarial set, Kinase-Glo luminescence (AID 1159587). As to conditions: recombinant PfPK7, Kinase-Glo ATP depletion luminescence.
For assay [7], the target named is Calcium-dependent protein kinase 4 (Plasmodium falciparum (isolate 3D7)) (UniProt Q8IBS5). The assay can be described thus: PfCDPK4 kinase inhibitors, biochemical, TCAMS library (AID 1159588; cut-off not given, nearly all actives have IC50 up to about 0.91 µM). Conditions: recombinant PfCDPK4, Kinase-Glo ATP depletion luminescence.

A number with no mark means an inactive call. For some assays here: Entries with a potency or affinity are not part of this list. Activity calls are given as the source filed them. Unless noted, how the calls were made is not given here.

The record followed here is PubChem BioAssay.

Sequence of Plasmodium falciparum protein kinase 6 (PK6, PF3D7_1337100) (Q8IDW1 1-305): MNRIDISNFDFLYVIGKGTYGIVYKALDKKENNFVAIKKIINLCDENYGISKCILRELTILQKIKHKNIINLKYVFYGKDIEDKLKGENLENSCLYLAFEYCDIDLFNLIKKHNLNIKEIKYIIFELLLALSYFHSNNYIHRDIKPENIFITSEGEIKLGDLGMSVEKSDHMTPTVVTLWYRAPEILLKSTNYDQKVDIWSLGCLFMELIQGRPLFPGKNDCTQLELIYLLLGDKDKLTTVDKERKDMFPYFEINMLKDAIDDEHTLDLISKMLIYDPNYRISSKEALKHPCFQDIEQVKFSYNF
Sequence of Calcium-dependent protein kinase 4 (Plasmodium falciparum (isolate 3D7)) (Q8IBS5 whole entry, looked up): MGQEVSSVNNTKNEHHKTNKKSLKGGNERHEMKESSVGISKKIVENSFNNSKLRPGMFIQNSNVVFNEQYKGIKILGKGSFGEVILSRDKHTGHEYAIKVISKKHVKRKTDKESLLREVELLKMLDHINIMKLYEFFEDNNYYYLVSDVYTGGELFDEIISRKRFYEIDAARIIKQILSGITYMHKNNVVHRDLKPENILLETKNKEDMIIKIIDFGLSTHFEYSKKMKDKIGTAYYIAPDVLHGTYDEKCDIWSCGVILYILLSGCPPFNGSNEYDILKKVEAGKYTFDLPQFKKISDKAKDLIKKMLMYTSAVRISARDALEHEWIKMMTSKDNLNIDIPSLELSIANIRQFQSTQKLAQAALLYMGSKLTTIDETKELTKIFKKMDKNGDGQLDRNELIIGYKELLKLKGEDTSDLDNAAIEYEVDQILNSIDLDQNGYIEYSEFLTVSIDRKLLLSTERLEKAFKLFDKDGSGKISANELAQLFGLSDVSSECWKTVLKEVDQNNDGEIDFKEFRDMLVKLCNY
Sequence of Protein kinase 7 (PK7), Plasmodium falciparum 3D7 (PF3D7_0213400) (Q7YTF7 1-343): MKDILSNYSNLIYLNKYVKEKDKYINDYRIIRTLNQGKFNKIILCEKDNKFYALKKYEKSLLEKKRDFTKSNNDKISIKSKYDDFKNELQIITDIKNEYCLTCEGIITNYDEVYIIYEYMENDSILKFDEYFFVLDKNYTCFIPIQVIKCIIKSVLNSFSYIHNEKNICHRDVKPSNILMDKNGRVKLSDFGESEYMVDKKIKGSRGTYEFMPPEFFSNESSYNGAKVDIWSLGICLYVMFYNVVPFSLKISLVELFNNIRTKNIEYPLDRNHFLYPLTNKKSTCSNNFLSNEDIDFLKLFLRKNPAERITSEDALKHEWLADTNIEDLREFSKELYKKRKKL
Sequence of L-lactate dehydrogenase (Plasmodium falciparum (isolate CDC / Honduras)) (Q27743 whole entry, looked up): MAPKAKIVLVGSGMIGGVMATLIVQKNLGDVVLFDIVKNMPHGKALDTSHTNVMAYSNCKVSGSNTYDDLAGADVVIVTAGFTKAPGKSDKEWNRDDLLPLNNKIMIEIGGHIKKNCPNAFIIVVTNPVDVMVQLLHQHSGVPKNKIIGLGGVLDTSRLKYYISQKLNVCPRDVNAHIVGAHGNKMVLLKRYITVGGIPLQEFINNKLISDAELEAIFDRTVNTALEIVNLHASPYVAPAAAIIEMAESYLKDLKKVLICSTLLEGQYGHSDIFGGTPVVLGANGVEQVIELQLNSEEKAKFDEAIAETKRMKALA

In general, inhibition refers to the drop in the measured response relative to a control, in per cent. As to `CC(C)(CNC(=O)C1CCN(CCOCc2ccccc2)CC1)c1nc(-c2ccc(Cl)c(O)c2)c(-c2ccncc2)[nH]1`, the growth inhibition in assay [1] is 18%; in assay [4] it was 101% (active). Further, the inhibition in assay [2] was 11%; in assay [3], -14%. Besides, the result in assay [5], in assay [6] and in assay [7] was inactive.

Regarding `Cc1ccc(Nc2nccc(Nc3ccc4c(c3)nc(Nc3cc(C(C)(C)C)on3)n4C)n2)cc1S(C)(=O)=O`, the figures for the growth inhibition in assay [1] and in assay [4] were 99% (active) and 100% (active), respectively. The values for the inhibition in assay [2] and in assay [3] were 30% and -5%, respectively. The outcome in assay [5], in assay [6] and in assay [7] was inactive.

Consider `COCCNCc1cccc(-c2ccc3c(Nc4ccc(Oc5cccnc5)cc4)ccnc3c2)c1`, for which the values for the growth inhibition in assay [1] and in assay [4] were 99% (active) and 100% (active), respectively. The results for the inhibition in assay [2] and in assay [3] were 58% (active) and -5%, respectively. Moreover, the result in assay [5], in assay [6] and in assay [7] was inactive.

On to `CS(=O)(=O)CCNCc1cccc(-c2ccc3c(Nc4cc(O)c(Cl)cc4F)ccnc3c2)c1`, for which the growth inhibition was 100% (active) in assay [1] and 101% (active) in assay [4]. Moreover, the inhibition in assay [2] is 9%; in assay [3], -7%. In addition, the result in assay [5], in assay [6] and in assay [7] was inactive.

With `COc1ccc(-c2cnc3ccc(NC4CCC(O)CC4)nn23)cn1` (centres undefined), the growth inhibition was 73% (active) in assay [1] and 98% (active) in assay [4]. Further, the inhibition in assay [2] was 54% (active); in assay [3], 4%. The result in assay [5], in assay [6] and in assay [7] was inactive.

Consider `c1ccc(Oc2ccc(Nc3ccnc(Nc4ccc(OCCN5CCCCC5)cc4)n3)cc2)cc1`, for which the growth inhibition in assay [1] was 66% (active); in assay [4] it was 97% (active). Moreover, the inhibition was 23% in assay [2] and -2% in assay [3]. Moreover, the outcome in assay [5], in assay [6] and in assay [7] was inactive.

With `CC(=O)Nc1cccc(Nc2nccc(Nc3ccc(Oc4ccccc4)cc3)n2)c1`, the growth inhibition in assay [1] is 99% (active); in assay [4], 101% (active). Also, the inhibition in assay [2] was 15%; in assay [3] it was -6%. The result in assay [5], in assay [6] and in assay [7] was inactive.

On to `CS(=O)(=O)Nc1cccc(-c2cnc3[nH]cc(-c4ccc(CN)cc4)c3c2)c1`, for which the results for the growth inhibition in assay [1] and in assay [4] were 95% (active) and 98% (active), respectively. For the same molecule, the values for the inhibition in assay [2] and in assay [3] were 27% and 2%, respectively. For the same molecule, the outcome in assay [5], in assay [6] and in assay [7] was inactive.

`Cc1cccc2[nH]c(-c3cc(-c4cn[nH]c4)cnc3N)nc12`: the growth inhibition was 93% (active) in assay [1] and 101% (active) in assay [4]. The inhibition was 37% in assay [2] and 0% in assay [3]. The outcome in assay [5], in assay [6] and in assay [7] was inactive.

As for `O=C(NCCN1CCC(c2ccncc2)CC1)c1ccc(Nc2nccc(Nc3ccc(Oc4ccccc4)cc3)n2)cc1`, the growth inhibition was 90% (active) in assay [1] and 102% (active) in assay [4]. The inhibition in assay [2] is 17%; in assay [3] it was 1%. The outcome in assay [5], in assay [6] and in assay [7] was inactive.

Consider `CS(=O)(=O)CCNCc1cccc(-c2ccc3c(Nc4ccc(Oc5cccnc5)cc4)ccnc3c2)c1`, for which the values for the growth inhibition in assay [1] and in assay [4] were 99% (active) and 101% (active), respectively. Further, the inhibition is 27% in assay [2] and 4% in assay [3]. Moreover, the outcome in assay [5], in assay [6] and in assay [7] was inactive.

As for `Cc1ccc(O)cc1Nc1ccnc2cc(-c3cccc(CNCCS(C)(=O)=O)c3)ccc12`, the growth inhibition is 100% (active) in assay [1] and 99% (active) in assay [4]. Also, the values for the inhibition in assay [2] and in assay [3] were 9% and 2%, respectively. For the same molecule, the result in assay [5], in assay [6] and in assay [7] was inactive.

Regarding `COc1ccc(CNCC(C)(C)c2nc(-c3ccc(Cl)c(O)c3)c(-c3ccncc3)[nH]2)cc1`, the growth inhibition in assay [1] is 99% (active); in assay [4] it was 101% (active). The inhibition in assay [2] was 76% (active); in assay [3], 1%. Also, the result in assay [5], in assay [6] and in assay [7] was inactive.

For `COc1cc2nccc(Nc3ccc(Oc4ccccc4)cc3)c2cc1OC`, the growth inhibition was 99% (active) in assay [1] and 102% (active) in assay [4]. The inhibition in assay [2] was 13%; in assay [3], -1%. For the same molecule, the result in assay [5], in assay [6] and in assay [7] was inactive.

As to `CN1CCN(CCCNCc2ccc(Nc3nccc(Nc4ccc(Oc5ccccc5)cc4)n3)cc2)CC1`, the growth inhibition is 9% in assay [1] and 100% (active) in assay [4]. The inhibition is 17% in assay [2] and 0% in assay [3]. The outcome in assay [5], in assay [6] and in assay [7] was inactive.

Turning to `COCCNCc1cccc(-c2ccc3c(Nc4cc(O)c(Cl)cc4F)ccnc3c2)c1`, the values for the growth inhibition in assay [1] and in assay [4] were 79% (active) and 101% (active), respectively. Further, the inhibition in assay [2] is -3%; in assay [3], 7%. Further, the outcome in assay [5], in assay [6] and in assay [7] was inactive.

On to `N#CCc1ccc(Nc2nccc(Nc3ccc(Oc4ccccc4)cc3)n2)cc1`, for which the figures for the growth inhibition in assay [1] and in assay [4] were 47% and 98% (active), respectively. Further, the inhibition in assay [2] is -1%; in assay [3] it was 6%. Besides, the outcome in assay [5], in assay [6] and in assay [7] was inactive.
